In all, about 8,300 sequences were measured (“log2 fold change of degron read counts, EGFP-low vs EGFP+ sorted cells (limma voom), compound-induced degradation”: median about -1.1, highest 2% from about 3.2 on). This excerpt belongs to a sample that is enriched for the highest values.
T1: CRBN, Q96SW2
T1 chain: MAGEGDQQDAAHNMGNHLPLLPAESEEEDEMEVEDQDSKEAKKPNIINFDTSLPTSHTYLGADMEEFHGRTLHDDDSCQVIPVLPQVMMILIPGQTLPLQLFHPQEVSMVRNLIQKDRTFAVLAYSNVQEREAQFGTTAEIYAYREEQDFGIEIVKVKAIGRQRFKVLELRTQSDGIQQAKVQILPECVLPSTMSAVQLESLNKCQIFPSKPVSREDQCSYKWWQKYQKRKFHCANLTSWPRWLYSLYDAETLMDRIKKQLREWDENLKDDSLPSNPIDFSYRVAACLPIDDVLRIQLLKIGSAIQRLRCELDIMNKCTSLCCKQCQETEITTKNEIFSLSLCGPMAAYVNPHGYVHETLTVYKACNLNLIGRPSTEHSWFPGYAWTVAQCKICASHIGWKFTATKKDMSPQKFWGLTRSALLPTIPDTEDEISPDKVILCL


Biological target: T1, CRBN, Q96SW2
Assay: log2 fold change of degron read counts, EGFP-low vs EGFP+ sorted cells (limma voom), compound-induced degradation; higher = more compound-induced degradation of the degron-EGFP fusion; degrons are variants of IKZF1/3 zinc finger 2; compound dose not given here
Settings: Jurkat, 18 h
[1] = compound: compound 19 (5-tert-butyl-thalidomide)
[2] = compound: compound 22 (5-morpholino-thalidomide)
[3] = compound: compound 33 (diphenyl IMiD analogue)
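Also: pooled lentiviral library of zinc finger degron-EGFP fusions in mCherry-positive Jurkat cells, FACS-sorted after compound exposure, with degron abundance counted by next-generation sequencing.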

| Sequence | log2 fold change of degron read counts [1] | log2 fold change of degron read counts [2] | log2 fold change of degron read counts [3] | log2 fold change of degron read counts (compound: thalidomide) |
| --- | --- | --- | --- | --- |
| FECPVCGAKFTQKGNLLRHIKL [46F_47E_49P_50V_52G_53A_54K_55F_67L_, Q9UKT9] | -0.0658 | -1.21 | -0.306 | 2.62 |
| FKCPVCGAKFTQKGNLLRHIKL [46F_47K_49P_50V_52G_53A_54K_55F_67L_, Q9UKT9] | -1.68 | -2.82 | -3.08 | -1.18 |
| FDCPVCGAKFTQKGNLLRHIKL [46F_47D_49P_50V_52G_53A_54K_55F_67L_, Q9UKT9] | 1.65 | 0.129 | -0.726 | 1.92 |
| FQCPVCGAKFTQKGNLLRHIKL [46F_47Q_49P_50V_52G_53A_54K_55F_67L_, Q9UKT9] | 0.186 | 2.88 | 0.361 | 3.96 |
| FWCPVCGAKFTQKGNLLRHIKL [46F_47W_49P_50V_52G_53A_54K_55F_67L_, Q9UKT9] | 2.74 | 3.29 | 0.923 | 0.809 |
| FACPVCGAKFTQKGNLLRHIKL [46F_47A_49P_50V_52G_53A_54K_55F_67L_, Q9UKT9] | 3.4 | 1.28 | -1.29 | 0.727 |
| FVCPVCGAKFTQKGNLLRHIKL [46F_47V_49P_50V_52G_53A_54K_55F_67L_, Q9UKT9] | -0.585 | 1.91 | -0.53 | 2.09 |
| FGCPVCGAKFTQKGNLLRHIKL [46F_47G_49P_50V_52G_53A_54K_55F_67L_, Q9UKT9] | 3.82 | 1.67 | -0.46 | 1.12 |
| FGCPICGRKFTQKGNLLRHIKL [46F_47G_49P_50I_52G_53R_54K_55F_67L_, Q9UKT9] | 3.06 | 0.59 | -1.32 | -0.606 |
| FRCNQCGRVFTQKGNLLRHIKL [46F_47R_49N_50Q_52G_53R_54V_55F_67L_, Q9UKT9] | -2.28 | -2.49 | -2.54 | -1.61 |
| FQCPICGRLFTQKGNLLRHIKL [46F_47Q_49P_50I_52G_53R_54L_55F_67L_, Q9UKT9] | -1.51 | -0.0572 | 0.785 | 2.29 |
| FVCEICGAFFTQKGNLLRHIKL [46F_47V_49E_50I_52G_53A_54F_55F_67L_, Q9UKT9] | -0.344 | -0.0422 | 1.09 | 1.08 |
| FICDVCGALFTQKGNLLRHIKL [46F_47I_49D_50V_52G_53A_54L_55F_67L_, Q9UKT9] | -1.82 | -0.923 | 0.0161 | -0.806 |
| FCCPQCGATFTQKGNLLRHIKL [46F_47C_49P_50Q_52G_53A_54T_55F_67L_, Q9UKT9] | -1.19 | -0.971 | 1.49 | -0.551 |

Reference: the supplement of paper PMC12645437, “Orthogonal IMiD-Degron Pairs Induce Selective Protein Degradation in Cells” (ACS Chemical Biology, 2025)
